Source: the supplement of paper PMC6555819

Tests used:
Assay in all cases: PBM binding z-score (relative to random genomic background probes); higher = stronger binding; sequences stand for … in GC…GCGATTGACAGCGTAGAATGAAGG
[1] = tested on: FXR:RXRa (NR concentration 270 nM, RXRa partner concentration 90 nM)
Outline: (§1)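 Ligand-free nuclear receptor dimers were bound for 1 h to custom Agilent 4×180K protein-binding microarrays. Detection used antibodies against each partner (one per run). Binding z-scores rest on regression-normalized fluorescence, with random background probes as the reference.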

[2] = tested on: LXRa:RXRa (NR concentration 270 nM, RXRa partner concentration 90 nM)
Outline: as §1

[3] = tested on: LXRa homodimer (NR concentration 270 nM)
Outline: as §1

[4] = tested on: LXRb:RXRa (NR concentration 270 nM, RXRa partner concentration 90 nM)
Outline: as §1

[5] = tested on: LXRb homodimer (NR concentration 270 nM)
Outline: as §1

[6] = tested on: PPARa:RXRa (NR concentration 270 nM, RXRa partner concentration 90 nM)
Outline: as §1

[7] = tested on: PPARg:RXRa (NR concentration 180 nM, RXRa partner concentration 90 nM)
Outline: as §1

[8] = tested on: PPARg:RXRa 270nM:90nM, anti-RXR (NR concentration 270 nM, RXRa partner concentration 90 nM)
Outline: as §1

[9] = tested on: PPARg:RXRa 30nM:10nM, anti-RXR (NR concentration 30 nM, RXRa partner concentration 10 nM)
Outline: as §1

[10] = tested on: PPARg:RXRa 90nM:30nM, anti-RXR (NR concentration 90 nM, RXRa partner concentration 30 nM)
Outline: as §1

[11] = tested on: PPARg:RXRa DBDmut IVT, anti-RXR (DBD mutation: RXRa K156A/R161A, NR concentration 270 nM, RXRa partner concentration 90 nM)
Outline: as §1

[12] = tested on: PPARg:RXRa IVT, anti-PPARg (NR concentration 270 nM, RXRa partner concentration 90 nM)
Outline: as §1

[13] = tested on: PPARg DBDmut:RXRa IVT, anti-PPARg (DBD mutation: PPARg1 K132A/R137A, NR concentration 270 nM, RXRa partner concentration 90 nM)
Outline: as §1

[14] = tested on: PPARg DBDmut IVT, anti-PPARg (DBD mutation: PPARg1 K132A/R137A, NR concentration 270 nM)
Outline: as §1

[15] = tested on: PPARg homodimer (NR concentration 180 nM)
Outline: as §1

[16] = tested on: PXR:RXRa (NR concentration 270 nM, RXRa partner concentration 90 nM)
Outline: as §1

[17] = tested on: PXR homodimer (NR concentration 270 nM)
Outline: as §1

[18] = tested on: RARa:RXR (NR concentration 270 nM, RXRa partner concentration 90 nM)
Outline: as §1

[19] = tested on: RARa homodimer (NR concentration 270 nM)
Outline: as §1

[20] = tested on: RARb:RXRa (NR concentration 270 nM, RXRa partner concentration 90 nM)
Outline: as §1

Row | Sequence | PBM binding z-score [1] | PBM binding z-score [2] | PBM binding z-score [3] | PBM binding z-score [4] | PBM binding z-score [5] | PBM binding z-score [6] | PBM binding z-score [7] | PBM binding z-score [8] | PBM binding z-score [9] | PBM binding z-score [10] | PBM binding z-score [11] | PBM binding z-score [12] | PBM binding z-score [13] | PBM binding z-score [14] | PBM binding z-score [15] | PBM binding z-score [16] | PBM binding z-score [17] | PBM binding z-score [18] | PBM binding z-score [19] | PBM binding z-score [20]
1 | TCATATAGGTAACTGCTAGGTGAAAGTCCGATCT | 1.07 | 1.19 | 0.0877 | 0.852 | -0.244 | 1.75 | 1.11 | 2.52 | 3.76 | 3.29 | 4.55 | 3.78 | 1.12 | 0.94 | 1.15 | 0.43 | 0.184 | 0.789 | 0.623 | 0.705
2 | CAAACTAGGTCACGGTCAAAGTCGGTTTGTGCCA | 5.44 | 4.31 | 1.73 | 3.13 | 0.506 | 5.57 | 9.6 | 7.81 | 5.91 | 7.67 | 8.53 | 9.26 | 4.37 | 3.83 | 2.22 | 2.72 | -0.218 | 3.68 | 0.991 | 4.81
3 | CCGACTGGCGCATAAGGTTACCATAAGCCAGCCC | 0.387 | 1.91 | -0.184 | 0.848 | -0.921 | 0.659 | 0.557 | 0.0532 | -0.553 | -0.235 | -0.22 | -0.617 | -0.674 | -0.756 | 0.0825 | 0.285 | -0.103 | 0.776 | 0.248 | 0.721
